Assay results: PubChem BioAssay (NCATS)
Results filed as inconclusive are left out. Active and inactive are the calls of the source. Unless noted, calls come from the whole dose curve; as a rule, active = well fitted curve in either direction with a large enough effect (not every such curve was filed as active); inconclusive = small, poorly fitted or top-dose-only effect, or another doubt; inactive = flat fitted curve, though single readings scatter.

Legend:
[1] = target: Lysosomal acid glucosylceramidase (Homo sapiens) (UniProt P04062); assay: Glucocerebrosidase-p2 (AID 348; in the data active = potency below about 10 µM; note: potency is the fitted concentration of half-maximal effect); conditions: purified GBA, blue fluorogenic substrate, 40 min
Lysosomal acid glucosylceramidase (Homo sapiens), sequence (P04062 whole entry, looked up): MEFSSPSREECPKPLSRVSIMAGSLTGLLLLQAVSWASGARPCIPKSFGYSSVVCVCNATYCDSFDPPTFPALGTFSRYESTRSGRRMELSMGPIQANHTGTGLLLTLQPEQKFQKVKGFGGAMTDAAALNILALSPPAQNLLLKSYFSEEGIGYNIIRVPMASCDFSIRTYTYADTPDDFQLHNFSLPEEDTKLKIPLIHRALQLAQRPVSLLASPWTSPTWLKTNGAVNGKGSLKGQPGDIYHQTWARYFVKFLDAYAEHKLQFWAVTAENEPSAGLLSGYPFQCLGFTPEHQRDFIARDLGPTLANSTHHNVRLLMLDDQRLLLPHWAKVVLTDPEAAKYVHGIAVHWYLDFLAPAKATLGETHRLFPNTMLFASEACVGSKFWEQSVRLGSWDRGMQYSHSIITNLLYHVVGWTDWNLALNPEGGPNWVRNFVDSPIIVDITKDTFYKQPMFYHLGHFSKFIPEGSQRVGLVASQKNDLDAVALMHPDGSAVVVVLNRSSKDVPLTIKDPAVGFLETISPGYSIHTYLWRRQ
Procedure, shortened: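 Compounds titrated from 0.6 nM upwards against 0.2 nM enzyme in pH 5.9 citric acid/KH2PO4, taurocholate, tween-20; blue fluorogenic substrate 80 uM, 40 min room temperature, stopped and read Ex 365/Em 440 for AC50.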

[2] = AP1 Signaling Pathway (AID 357); conditions: ME-180 AP-1-bla reporter, EGF-induced, beta-lactamase ratio, 5 h; at 7.69 µM (top of the series) unless noted;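 note: ME-180 reporter cells stimulated with EGF at its EC50 level; % is set by controls: 0 for no effect and ±100 for the full control effect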
Procedure, shortened: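 Beta-lactamase reporter under AP-1 response element, ME-180 background. Stimulus: EC50 EGF. Compound exposure 5 h, 37 °C. Detection: CCF4, 2.5 h RT, 460/530 nm. Values: AC50 from titration.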

[3] = target: Cytochrome P450 1A2 (Homo sapiens) (UniProt P05177); assay: p450-cyp1a2 (AID 410; calls by dose curve; note: potency is the fitted concentration of half-maximal effect;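 for activity change, negative = inhibition: -100% = full effect of reference inhibitor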); conditions: recombinant CYP1A2, luciferin-ME demethylation, luminescence; series mostly up to 57 µM
Cytochrome P450 1A2 (Homo sapiens), sequence (P05177 whole entry, looked up): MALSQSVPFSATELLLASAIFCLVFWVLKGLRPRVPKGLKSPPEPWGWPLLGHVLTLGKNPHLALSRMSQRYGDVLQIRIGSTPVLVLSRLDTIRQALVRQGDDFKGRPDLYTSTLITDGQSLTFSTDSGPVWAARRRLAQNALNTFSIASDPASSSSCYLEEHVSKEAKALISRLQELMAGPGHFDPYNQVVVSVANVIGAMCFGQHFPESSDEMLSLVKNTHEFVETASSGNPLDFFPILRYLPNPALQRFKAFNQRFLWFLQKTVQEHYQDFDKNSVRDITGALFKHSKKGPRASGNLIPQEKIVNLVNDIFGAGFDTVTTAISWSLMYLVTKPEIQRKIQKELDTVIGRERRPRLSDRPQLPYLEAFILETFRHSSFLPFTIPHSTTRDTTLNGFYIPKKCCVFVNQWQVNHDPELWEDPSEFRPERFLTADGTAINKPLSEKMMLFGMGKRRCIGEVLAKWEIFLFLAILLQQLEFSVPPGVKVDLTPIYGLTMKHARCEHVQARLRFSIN
Procedure, shortened: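 Luminescent readout of luciferin formed from Luciferin-ME by human CYP1A2; data normalized against complete inhibition by 57 uM furafylline. Enzyme 20nM, substrate 100uM at Km, 100mM KPO4 buffer, 60 min reaction at room temperature.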

[4] = NFAT Signaling Pathway (AID 444); conditions: Jurkat NFAT-bla M1, carbachol, beta-lactamase ratio, 5 h; at 7.69 µM (top of the series) unless noted;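 note: carbachol stimulus at about its EC50 of 1 µM final; % is set by controls: 0 for no effect and ±100 for the full control effect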
Procedure, shortened: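 Read-out: CCF4 FRET ratio (460 nm/530 nm) after 1 h RT dye loading, used for %activity and AC50 from titration series. Cells: Jurkat NFAT-β-lactamase/M1 line, treated with compound plus 1 uM carbachol for 5 h, 37 °C.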

[5] = Stat Signaling Pathway (AID 446); conditions: ME-180 SIE beta-lactamase reporter, IL-6 stimulated, 5 h; at 7.69 µM (top of the series) unless noted;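 note: ME-180 cervical cancer cells given 40 pM IL-6 alongside compound; SIE-controlled beta-lactamase reporter measured as 460/530 nm FRET emission ratio; % is set by controls: 0 for no effect and ±100 for the full control effect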
Procedure, shortened: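 IL-6/STAT signaling read in ME-180 cells via an SIE beta-lactamase reporter. Stimulus was 40 pM IL-6 (its AC50) for 5 hrs, so both activation and inhibition register.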

[6] = target: Glucocorticoid receptor (Homo sapiens) (UniProt P04150); assay: GR-EFC Redistribution (AID 451; calls by dose curve; note: potency is the fitted concentration of half-maximal effect); conditions: CHO-K1 GR-EFC translocation, beta-gal luminescence, 2 h
Glucocorticoid receptor (Homo sapiens), sequence (P04150 whole entry, looked up, the tested form may be a part): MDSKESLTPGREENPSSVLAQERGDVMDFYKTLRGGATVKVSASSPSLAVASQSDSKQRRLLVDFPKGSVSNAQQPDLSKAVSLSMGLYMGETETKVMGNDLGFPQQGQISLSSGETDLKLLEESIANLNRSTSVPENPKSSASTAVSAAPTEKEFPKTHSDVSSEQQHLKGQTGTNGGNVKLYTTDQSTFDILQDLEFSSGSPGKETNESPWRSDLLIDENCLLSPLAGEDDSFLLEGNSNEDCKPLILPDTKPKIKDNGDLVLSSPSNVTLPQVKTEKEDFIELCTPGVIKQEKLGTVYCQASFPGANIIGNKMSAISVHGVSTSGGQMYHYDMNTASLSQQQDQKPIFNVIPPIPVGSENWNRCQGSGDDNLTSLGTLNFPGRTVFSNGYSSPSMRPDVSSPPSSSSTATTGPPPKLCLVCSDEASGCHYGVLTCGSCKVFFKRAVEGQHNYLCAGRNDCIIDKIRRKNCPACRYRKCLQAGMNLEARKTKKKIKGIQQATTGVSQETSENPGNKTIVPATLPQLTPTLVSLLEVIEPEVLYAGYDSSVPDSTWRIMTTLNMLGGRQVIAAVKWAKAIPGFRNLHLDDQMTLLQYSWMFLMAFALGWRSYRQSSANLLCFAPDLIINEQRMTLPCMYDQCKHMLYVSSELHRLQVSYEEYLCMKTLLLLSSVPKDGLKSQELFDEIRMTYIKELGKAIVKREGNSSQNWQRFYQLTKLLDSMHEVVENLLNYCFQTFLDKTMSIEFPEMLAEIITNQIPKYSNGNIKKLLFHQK
Procedure, shortened: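 Translocation of GR-ED fusion to nuclear EA restores b-gal, read by luminescence after 1 h room-temperature detection. Engineered CHO-K1 biosensor cells, 1,000/well, exposed 2 h at 37 C to titrations up to 46 uM final.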

[7] = target: Mitogen-activated protein kinase 10 (Mus musculus) (UniProt Q61831); assay: JNK3 AlphaScreen Assay (AID 530); conditions: JNK3 lysate, c-Jun phosphorylation; series mostly up to 57.1 µM;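 note: kinase came from lysate of stimulated human HepG2 cells; signal reports phosphorylation of biotinylated GST-cJun 1-79 at Ser73 with 10 µM ATP; % is set by controls: 0 for no effect and ±100 for the full control effect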
Procedure, shortened: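 Compound titrations were preincubated 15 minutes at room temperature with substrate, antibody and pre-activated JNK3-containing HepG2 lysate. Reactions were started with 10 uM ATP and stopped with EDTA-containing bead buffer for AlphaScreen detection.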

[8] = target: 3',5'-cyclic-AMP phosphodiesterase 4B (Homo sapiens) (UniProt Q07343); assay: qHTS Assay for Inhibitors of PDE-IV (AID 607; active = well fitted activation curve with a large enough effect in the main read-out, with a control signal flat, not every such curve was filed as active; note: % of control where 0% means no effect); conditions: HEK293 ACTOne CNG channel cells, membrane potential fluorescence; series mostly up to 22.9 µM
3',5'-cyclic-AMP phosphodiesterase 4B (Homo sapiens), sequence (Q07343 whole entry, looked up): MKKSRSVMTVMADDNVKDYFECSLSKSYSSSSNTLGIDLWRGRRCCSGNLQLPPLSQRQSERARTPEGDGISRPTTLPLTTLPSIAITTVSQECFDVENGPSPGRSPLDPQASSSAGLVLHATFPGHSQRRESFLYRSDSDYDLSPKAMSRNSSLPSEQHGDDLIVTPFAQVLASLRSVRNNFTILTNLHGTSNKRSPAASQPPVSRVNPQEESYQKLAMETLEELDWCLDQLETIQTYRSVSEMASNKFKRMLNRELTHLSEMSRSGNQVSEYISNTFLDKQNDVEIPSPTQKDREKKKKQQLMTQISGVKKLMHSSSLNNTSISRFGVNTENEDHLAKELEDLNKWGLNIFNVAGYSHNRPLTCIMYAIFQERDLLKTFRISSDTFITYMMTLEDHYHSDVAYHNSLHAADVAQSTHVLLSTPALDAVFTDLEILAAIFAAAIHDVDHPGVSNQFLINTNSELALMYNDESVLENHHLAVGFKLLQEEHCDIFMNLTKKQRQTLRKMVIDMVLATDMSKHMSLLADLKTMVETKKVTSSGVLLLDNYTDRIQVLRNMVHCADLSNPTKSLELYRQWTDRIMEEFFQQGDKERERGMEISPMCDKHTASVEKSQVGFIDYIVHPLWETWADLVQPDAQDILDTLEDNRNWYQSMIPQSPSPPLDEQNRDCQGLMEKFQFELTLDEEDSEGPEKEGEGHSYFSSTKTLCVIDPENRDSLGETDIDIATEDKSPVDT
Procedure, shortened: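 Live HEK293 cells with a modified cyclic nucleotide-gated (CNG) channel report intracellular cAMP via membrane-potential dye fluorescence (ex 535/em 590 nm). Endogenous PDE-IV was targeted. Compounds were tested at up to 22.9 uM final; RO 20-1724 100 uM served as control.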

[9] = qHTS Assay for Identification of Small Molecule Agonists for Hypoxia Response Element Signaling Pathway (AID 914; active = well fitted activation curve with a large enough effect in the signal ratio, with a control signal flat, not every such curve was filed as active; the % refers to the signal ratio; note: potency is the fitted concentration of half-maximal effect; for activation: % of control where 0% means no effect); conditions: ME-180 (cervical carcinoma) HRE-bla reporter, beta-lactamase ratio, CoCl2, 17 h; activation: stronger effect = higher value
Procedure, shortened: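 Cells were plated overnight, pin-dosed with compound in a titration series, co-stimulated with EC50 CoCl2 and incubated 17 hours at 37 degrees Celsius. CCF4 substrate was then loaded, and AC50 values came from the 460nm/530nm ratio.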

[10] = qHTS Assay for Lipid Storage Modulators (AID 1519; calls by dose curve); conditions: Drosophila S3 cells, BODIPY lipid droplet/cell ratio, laser cytometry, cells loaded with oleic acid; for activity change, negative = inhibition: at 57.5 µM (top of the series)
Procedure, shortened: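 Cells seeded at 5,000 per well were treated with compounds over a concentration series and loaded with oleic acid (400 uM, as added). Lipid droplet fluorescence (488 nm excitation, 500-530 nm channel) was read by laser-scanning cytometry and normalized to 20 uM Triacsin C.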

[11] = Primary qHTS for small molecule stabilizers of the endoplasmic reticulum resident proteome: Secreted ER Calcium Modulated Protein (SERCaMP) assay (AID 1508630; active = well fitted curve in the direction sought with a large enough effect; an effect the other way counts as inactive or inconclusive; note: % is set by controls: 0 for no effect and ±100 for the full control effect); conditions: SH-SY5Y GLuc-SERCaMP (Gaussia luciferase released on ER calcium loss) secretion, thapsigargin, luminescence; series mostly up to 38.4 µM
Procedure, shortened: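 GLuc-SERCaMP-expressing SH-SY5Y cells, pretreated 16 h with compound, are challenged with thapsigargin to empty ER calcium stores; after 4 h, coelenterazine is added directly to the medium and luminescence is imaged.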

[12] = target: Cytochrome P450 3A4 (Homo sapiens) (UniProt P08684); assay: qHTS Assay for Activators of Cytochrome P450 3A4 (AID 885; active = well fitted curve in the direction sought with a large enough effect; an effect the other way counts as inactive or inconclusive; note: nearly all actives have a fitted effect of over 65% in size); conditions: recombinant CYP3A4, Luciferin-PPXE luminescence, 60 min; series mostly up to 57.1 µM
Cytochrome P450 3A4 (Homo sapiens), sequence (P08684 whole entry, looked up): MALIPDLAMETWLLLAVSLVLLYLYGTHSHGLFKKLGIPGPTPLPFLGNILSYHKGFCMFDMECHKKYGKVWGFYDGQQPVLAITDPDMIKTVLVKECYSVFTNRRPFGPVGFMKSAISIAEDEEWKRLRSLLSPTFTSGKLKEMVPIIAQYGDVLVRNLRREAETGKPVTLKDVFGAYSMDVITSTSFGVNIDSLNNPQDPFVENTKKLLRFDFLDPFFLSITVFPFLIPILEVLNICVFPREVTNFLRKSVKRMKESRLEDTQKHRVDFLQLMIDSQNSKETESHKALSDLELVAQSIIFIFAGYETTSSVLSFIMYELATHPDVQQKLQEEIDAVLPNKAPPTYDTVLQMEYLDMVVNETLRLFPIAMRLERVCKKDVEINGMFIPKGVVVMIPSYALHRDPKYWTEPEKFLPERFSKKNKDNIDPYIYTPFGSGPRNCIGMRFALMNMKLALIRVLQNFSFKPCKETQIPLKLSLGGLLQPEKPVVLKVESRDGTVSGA
Procedure, shortened: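 Quantitative HTS format: compounds preincubated with 20nM human CYP3A4 and Luciferin-PPXE substrate at KM, reaction started by NADPH regeneration, stopped after 60 min, luciferase luminescence read 20 min later.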

[13] = target: Cytochrome P450 2D6 (Homo sapiens) (UniProt P10635); assay: qHTS Assay for Inhibitors and Substrates of Cytochrome P450 2D6 (AID 891; active = well fitted curve in the direction sought with a large enough effect; an effect the other way counts as inactive or inconclusive; note: potency is the fitted concentration of half-maximal effect; nearly all actives have a fitted effect of over 60% in size); conditions: recombinant CYP2D6, luciferin-ME EGE luminescence; series mostly up to 57.1 µM
Cytochrome P450 2D6 (Homo sapiens), sequence (P10635 whole entry, looked up): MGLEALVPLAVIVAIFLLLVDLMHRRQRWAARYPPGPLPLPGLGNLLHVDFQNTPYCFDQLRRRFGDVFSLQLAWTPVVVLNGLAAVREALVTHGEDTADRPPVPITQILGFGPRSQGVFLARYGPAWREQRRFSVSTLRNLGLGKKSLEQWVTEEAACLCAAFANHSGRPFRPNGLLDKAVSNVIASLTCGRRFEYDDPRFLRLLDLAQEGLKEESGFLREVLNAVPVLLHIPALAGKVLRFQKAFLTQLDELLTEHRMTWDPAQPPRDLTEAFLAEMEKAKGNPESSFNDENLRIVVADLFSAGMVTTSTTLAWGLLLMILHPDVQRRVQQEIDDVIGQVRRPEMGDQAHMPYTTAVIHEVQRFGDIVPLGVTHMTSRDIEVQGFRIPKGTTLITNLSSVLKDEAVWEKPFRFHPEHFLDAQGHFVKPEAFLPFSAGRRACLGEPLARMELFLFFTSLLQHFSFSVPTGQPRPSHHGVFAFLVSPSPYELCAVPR
Procedure, shortened: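 Human CYP2D6 (5 nM) with 30 uM Luciferin-ME EGE (at Km) in 100 mM KPO4, compound preincubated 10 min, then NADPH regeneration system for 60 min at room temperature. Luciferin read by luminescence; normalized to 1.43 uM quinidine.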

[14] = measured here: cell count channel max response
[15] = measured here: lipid channel max response

COc1ncc2nc(-c3cccs3)c(=O)n(-c3ccccc3)c2n1
-2.75%: max response [10, 15]
active: Potency [3] 2 µM | Potency [9] 3.16 µM
-0.0529%: max response [10, 14]
inactive: Potency [1] > 11.4 µM | activity change, negative = inhibition [2] -4.36% | activity change, negative = inhibition [4] -4.96% | activity, negative = inhibition [5] 17.5% | Potency [6] > 46 µM | outcome [7] | Potency [8] | activity change, negative = inhibition [10] -3.04% | Potency [11]

CC(C)NC(=O)N1CCCC2(CCN(C(=O)c3cc(C(F)(F)F)cc(C(F)(F)F)c3)CC2)C1
inactive: Potency [1] > 11.4 µM | activity change, negative = inhibition [2] -19.4% | Potency [3] | activity change, negative = inhibition [4] 11.4% | activity, negative = inhibition [5] -13.3% | Potency [6] > 46 µM | outcome [7] | Potency [8] | Potency [12] | activation [9] -9.04% | activity change, negative = inhibition [10] -6.13% | Potency [11]
16.6%: max response [10, 14]
12%: max response [10, 15]

CC(C)NC(=O)N1CC2(CCN(C(=O)c3ccco3)CC2)C1
inactive: Potency [1] > 11.4 µM | activity change, negative = inhibition [2] -14.7% | Potency [3] | activity change, negative = inhibition [4] 16.4% | activity, negative = inhibition [5] -2.76% | Potency [6] > 46 µM | outcome [7] | Potency [8] | activation [9] 0.544% | activity change, negative = inhibition [10] -0.739% | Potency [11]
-15.7%: max response [10, 14]
-15.1%: max response [10, 15]

COc1ccccc1CN1CC[C@@]2(CCCN(C(=O)c3cccn3C)C2)C1
inactive: Potency [1] > 11.4 µM | activity change, negative = inhibition [2] -17% | Potency [3] | activity change, negative = inhibition [4] -9.11% | activity, negative = inhibition [5] -10.5% | Potency [6] > 46 µM | outcome [7] | Potency [8] | Potency [12] | activity change, negative = inhibition [10] 3.67% | Potency [11]
13.2%: max response [10, 15]
9.96%: max response [10, 14]
active: Potency [13] 0.316 µM

CC(C)NC(=O)N1CC[C@@]2(CCCN(C(=O)c3cc(C(F)(F)F)cc(C(F)(F)F)c3)C2)C1
inactive: Potency [1] > 11.4 µM | activity change, negative = inhibition [2] 8.49% | Potency [3] | activity change, negative = inhibition [4] 9.52% | activity, negative = inhibition [5] -10.1% | Potency [6] > 46 µM | outcome [7] | Potency [8] | Potency [12] | activation [9] -1.12% | activity change, negative = inhibition [10] 1.68% | Potency [11]
20.3%: max response [10, 15]
19.4%: max response [10, 14]

CS(=O)(=O)N1CCC2(CC1)CN(Cc1cc(C(F)(F)F)cc(C(F)(F)F)c1)C2
active: Potency [13] 0.398 µM
-5.23%: max response [10, 14]
inactive: Potency [1] > 11.4 µM | activity change, negative = inhibition [2] 5.66% | Potency [3] | activity change, negative = inhibition [4] -8.2% | activity, negative = inhibition [5] -3.12% | Potency [6] > 46 µM | outcome [7] | Potency [8] | activity change, negative = inhibition [10] 2.23% | Potency [11]
0.681%: max response [10, 15]
